This is part of a sample that, as a whole, favours compounds with a hit. Of some 79,000 tested, about 15% had one in any assay. Activity calls are given as the source filed them. Cut-off read from the data, not from the text of the source: active = growth inhibition above about 70%; inactive = the rest.
Assays:
[1] = NCI Yeast Anticancer Drug Screen. Data for the rad52 strain (AID 147);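 note: 0% = growth of vehicle-treated control cultures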; details: S. cerevisiae rad52 mutant growth inhibition, stronger effect = higher value
In short: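 Screen used a yeast mutant impaired in DNA repair. After compound exposure, growth was measured. Values reflect inhibition compared with vehicle-treated cells.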

[2] = NCI Yeast Anticancer Drug Screen. Data for the wt1 strain (AID 149);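 note: 0% = growth of vehicle-treated wt1 cultures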; details: S. cerevisiae wt1 strain (SPY 50644) growth inhibition, stronger effect = higher value
In short: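 Growth inhibition read against vehicle controls after compound exposure of the wt1 yeast strain.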

[3] = NCI Yeast Anticancer Drug Screen. Data for the rad50EPP+ strain (AID 151);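 note: 0% = growth of vehicle-treated control cultures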; details: S. cerevisiae rad50 mutant strain, stronger effect = higher value
In short: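 Exposing the rad50EPP+ strain to each compound, growth was compared with vehicle-only cultures to give inhibition.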

[4] = NCI Yeast Anticancer Drug Screen. Data for the mgt1 strain (AID 153); details: S. cerevisiae mgt1 mutant growth inhibition, stronger effect = higher value
In short: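 Genetically defined yeast (mgt1) treated with compound; inhibition of growth expressed against vehicle-treated controls.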

[5] = NCI Yeast Anticancer Drug Screen. Data for the rad50 strain (AID 155);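 note: 0% = growth of vehicle-only cultures of the same strain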; details: S. cerevisiae rad50 strain growth inhibition, stronger effect = higher value
In short: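 Readout: growth inhibition relative to vehicle-treated cultures. Compound exposure was carried out in a genetically defined yeast strain deficient in DNA damage repair.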

[6] = NCI Yeast Anticancer Drug Screen. Data for the mec2-1 strain (AID 157); details: S. cerevisiae mec2-1 strain, stronger effect = higher value
In short: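 Readout is yeast growth inhibition, normalised to vehicle-treated controls, in the mec2-1 strain exposed to compound.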

[7] = NCI Yeast Anticancer Drug Screen. Data for the rad14 strain (AID 159);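 note: 0% = growth of vehicle-treated control cultures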; details: S. cerevisiae rad14 strain growth inhibition, stronger effect = higher value
In short: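 Growth inhibition vs vehicle controls; genetically altered yeast strain (DNA damage repair defect) treated with test compounds.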

[8] = NCI Yeast Anticancer Drug Screen. Data for the sgs1 mgt1 strain (AID 161);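 note: 0% = growth of cultures given vehicle only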; details: S. cerevisiae sgs1 mgt1 strain, stronger effect = higher value
In short: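 Yeast cells carrying a defined DNA-repair defect were exposed to test compounds. Growth inhibition was measured relative to vehicle-treated controls.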

[9] = NCI Yeast Anticancer Drug Screen. Data for the CLN2oe strain (AID 163);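 note: 0% = growth of vehicle-only control cultures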; details: S. cerevisiae CLN2oe strain, stronger effect = higher value
In short: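 Values reflect how much compound exposure reduced yeast growth, referenced to vehicle-exposed cells. Assay organism is a strain with a defined genetic change affecting cell-cycle control.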

[10] = NCI Yeast Anticancer Drug Screen. Data for the cln2 rad14 strain (AID 165);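 note: 0% = growth equal to vehicle treated cultures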; details: S. cerevisiae cln2 rad14 strain, stronger effect = higher value
In short: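 Relative to vehicle controls, growth inhibition of compound-treated cln2 rad14 yeast was recorded.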

[11] = NCI Yeast Anticancer Drug Screen. Data for the bub3 strain (AID 167); details: S. cerevisiae bub3 mutant strain, stronger effect = higher value
In short: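 Readout: yeast growth inhibition, expressed relative to vehicle-only wells. The test organism is a mutant strain from a panel with lesions in DNA repair or checkpoint genes.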

[12] = NCI Yeast Anticancer Drug Screen. Data for the wt2 strain (AID 169);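 note: 0% = growth of vehicle-treated yeast cultures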; details: S. cerevisiae wt2 strain growth inhibition, stronger effect = higher value
In short: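 Values express reduction in yeast growth under compound treatment, referenced to vehicle-treated cells.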

[13] = NCI Yeast Anticancer Drug Screen. Data for the mlh1 strain (AID 171);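 note: 0% = growth of vehicle-treated control cultures of the same strain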; details: S. cerevisiae mlh1 strain growth inhibition, stronger effect = higher value
In short: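 Steps: expose the defined-mutant yeast strain to compound; expose a parallel culture to vehicle; measure growth; express compound effect as inhibition relative to the vehicle culture.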

[14] = NCI Yeast Anticancer Drug Screen. Data for the sgs1 strain (AID 173);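 note: 0% = growth of vehicle-only control cultures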; details: S. cerevisiae sgs1 mutant, stronger effect = higher value
In short: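 Treat defined-mutant yeast with compound; measure growth; calculate inhibition relative to vehicle-treated cells.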

[15] = NCI Yeast Anticancer Drug Screen. Data for the mlh1 rad18 strain (AID 175); details: S. cerevisiae mlh1 rad18 strain growth inhibition, stronger effect = higher value
In short: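 Test agents were incubated with a yeast strain of defined genotype (DNA damage repair defect). Inhibition of growth was derived by comparison with vehicle-exposed cultures.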

[16] = NCI Yeast Anticancer Drug Screen. Data for the rad18 strain (AID 177); details: S. cerevisiae rad18 mutant growth inhibition, stronger effect = higher value
In short: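 A genetically defined yeast mutant impaired in DNA damage repair was treated with test compounds, then its growth was measured against cultures receiving vehicle alone.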

[17] = at 5.0 µM (retest, dose inferred, filed as 0.5)
[18] = at 50.0 µM (retest, dose inferred, filed as 5.0)

Measured: growth inhibition

CC[C@@]1(O)C(=O)OCc2c1cc1n(c2=O)Cc2cc3ccccc3nc2-1
inactive: [2]; at 1.2 µM 2% | [2]; at 3.7 µM 39% | [4]; at 1.2 µM 0% | [4]; at 3.7 µM 6% | [6]; at 1.2 µM 47% | [7]; at 1.2 µM 21% | [7]; at 3.7 µM 55% | [8]; [17] 53% | [9]; at 1.2 µM 8% | [9]; at 3.7 µM 55% | [10]; [17] 14% | [10]; at 50.0 µM 58% | [11]; at 1.2 µM -12% | [11]; at 3.7 µM 15% | [11]; [17] -16% | [12]; at 1.2 µM 17% | [12]; at 3.7 µM 57% | [13]; at 1.2 µM -2% | [13]; at 3.7 µM 35% | [14]; at 1.2 µM 29% | [15]; [17] 39% | [16]; at 1.2 µM -6% | [16]; at 3.7 µM 20%
active: [1]; at 1.2 µM 97% | [1]; at 3.7 µM 98% | [1]; at 11.0 µM 98% | [1]; at 33.0 µM 97% | [1]; at 100.0 µM 95% | [2]; at 11.0 µM 90% | [2]; at 33.0 µM 94% | [2]; at 100.0 µM 95% | [3]; at 1.2 µM 89% | [3]; at 3.7 µM 95% | [3]; at 11.0 µM 97% | [3]; at 33.0 µM 97% | [3]; at 100.0 µM 96% | [4]; at 11.0 µM 79% | [4]; at 33.0 µM 91% | [4]; at 100.0 µM 92% | [5]; at 1.2 µM 97% | [5]; at 3.7 µM 97% | [5]; [17] 97% | [5]; at 11.0 µM 96% | [5]; at 33.0 µM 96% | [5]; [18] 97% | [5]; at 50.0 µM 86.9% | [5]; at 100.0 µM 95% | [6]; at 3.7 µM 95% | [6]; [17] 73% | [6]; at 11.0 µM 97% | [6]; at 33.0 µM 98% | [6]; [18] 98% | [6]; at 50.0 µM 88.2% | [6]; at 100.0 µM 97% | [7]; at 11.0 µM 89% | [7]; at 33.0 µM 97% | [7]; at 100.0 µM 96% | [8]; [18] 95% | [8]; at 50.0 µM 81.7% | [9]; at 11.0 µM 89% | [9]; at 33.0 µM 93% | [9]; at 100.0 µM 91% | [10]; [18] 89% | [11]; at 11.0 µM 90% | [11]; at 33.0 µM 95% | [11]; [18] 90% | [11]; at 50.0 µM 78.5% | [11]; at 100.0 µM 96% | [12]; at 11.0 µM 92% | [12]; at 33.0 µM 97% | [12]; at 100.0 µM 96% | [13]; at 11.0 µM 84% | [13]; at 33.0 µM 93% | [13]; at 100.0 µM 93% | [14]; at 3.7 µM 82% | [14]; at 11.0 µM 95% | [14]; at 33.0 µM 96% | [14]; at 100.0 µM 95% | [15]; [18] 93% | [15]; at 50.0 µM 81.7% | [16]; at 11.0 µM 89% | [16]; at 33.0 µM 93% | [16]; at 100.0 µM 94%

O=C(Nc1cc(Cl)ccc1Cl)C(Cl)(Cl)Cl
inactive: [1]; at 1.2 µM 1% | [1]; at 3.7 µM 6% | [1]; at 11.0 µM 12% | [1]; at 33.0 µM 22% | [1]; at 100.0 µM 30% | [2]; at 1.2 µM 0% | [2]; at 3.7 µM 2% | [2]; at 11.0 µM 4% | [2]; at 33.0 µM 6% | [2]; at 100.0 µM 6% | [3]; at 1.2 µM 2% | [3]; at 3.7 µM 8% | [3]; at 11.0 µM 14% | [3]; at 33.0 µM 22% | [3]; at 100.0 µM 25% | [4]; at 1.2 µM 1% | [4]; at 3.7 µM 3% | [4]; at 11.0 µM 6% | [4]; at 33.0 µM 5% | [4]; at 100.0 µM -22% | [5]; at 1.2 µM 2% | [5]; at 3.7 µM 6% | [5]; [17] 16% | [5]; at 11.0 µM 13% | [5]; at 33.0 µM 26% | [5]; [18] 41% | [5]; at 50.0 µM 53.9% | [5]; at 100.0 µM 26% | [6]; at 1.2 µM 1% | [6]; at 3.7 µM 6% | [6]; [17] -4% | [6]; at 11.0 µM 11% | [6]; at 33.0 µM 19% | [6]; [18] 58% | [6]; at 50.0 µM 61.3% | [6]; at 100.0 µM 25% | [7]; at 1.2 µM 3% | [7]; at 3.7 µM 6% | [7]; at 11.0 µM 13% | [7]; at 33.0 µM 21% | [7]; at 100.0 µM 30% | [8]; [17] 1% | [8]; [18] 32% | [8]; at 50.0 µM 24.1% | [9]; at 1.2 µM 4% | [9]; at 3.7 µM 5% | [9]; at 11.0 µM 10% | [9]; at 33.0 µM 7% | [9]; at 100.0 µM 9% | [10]; [17] 32% | [10]; [18] -6% | [10]; at 50.0 µM -52.4% | [11]; at 1.2 µM -1% | [11]; at 3.7 µM 3% | [11]; [17] -11% | [11]; at 11.0 µM 8% | [11]; at 33.0 µM 10% | [11]; [18] 31% | [11]; at 50.0 µM 28.1% | [11]; at 100.0 µM 12% | [12]; at 1.2 µM 1% | [12]; at 3.7 µM 2% | [12]; at 11.0 µM 5% | [12]; at 33.0 µM 3% | [12]; at 100.0 µM 6% | [13]; at 1.2 µM 1% | [13]; at 3.7 µM 4% | [13]; at 11.0 µM 5% | [13]; at 33.0 µM 12% | [13]; at 100.0 µM 20% | [14]; at 1.2 µM 1% | [14]; at 3.7 µM 3% | [14]; at 11.0 µM 7% | [14]; at 33.0 µM 10% | [14]; at 100.0 µM 19% | [15]; [17] -1% | [15]; at 50.0 µM 63.6% | [16]; at 1.2 µM 2% | [16]; at 3.7 µM 4% | [16]; at 11.0 µM 16% | [16]; at 33.0 µM 23% | [16]; at 100.0 µM 31%
active: [15]; [18] 70%

Source: PubChem BioAssay (NCI)
